Results on 90 molecules are retold here after PubChem BioAssay AID504848 (National Center for Advancing Translational Sciences (NCATS), 2011).

Molecules are shown by their SMILES. The whole screen tested about 2,300 compounds, of which about 1,400 (61%) were called active. Roughly 29% stayed inconclusive and do not appear here. So high a share suggests a set chosen from earlier hits. The list shows a part of the results. Unmarked numbers belong to inactive results. Calls follow the shape of the dose curve; as a rule, active = well fitted inhibition curve with a large enough effect; inconclusive = small, poorly fitted or top-dose-only effect, or effect the other way; inactive = no such curve, though single readings can be large or run the other way.
% is scaled to controls: 0 for no effect and ±100 for the full control effect; potency is read from the fitted curve at half-maximal effect.

A short description of this assay: Confirmation screen for delayed death inhibitors of the malarial parasite plastid, 96 hour incubation. Also: nearly all actives have a fitted effect of over 60% in size. The note with it: P. falciparum luciferase growth in erythrocytes; series mostly up to 28.7 µM; activity change, negative = inhibition: at the top concentration. Put shortly: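 Two-generation (96 h, 37 C) exposure of P. falciparum carrying an integrated firefly luciferase reporter in erythrocytes, 0.1% parasitemia and 2% hematocrit final, Albumax-supplemented RPMI. Luminescence decrease measures growth inhibition.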
In the case of `CCO[C@H]1OC(C(=O)N2CCN(Cc3ccccc3)CC2)=C[C@@H](c2ccc(C(F)(F)F)cc2)[C@@H]1CCCO`, the Potency is 3.16 µM (active).

Turning to `CC(C)(C)c1cc(NC(=O)CCl)n(-c2ccccc2)n1`, the Potency was 8.91 µM (active).

On to `O=C(O)c1ccccc1NS(=O)(=O)c1cccc(-n2sc3ccccc3c2=O)c1`, for which the Potency was 12.6 µM (active).

For `O=C(O)CCn1c(-c2ccccc2)cc2c1CCCC2=O`, the “activity change, negative = inhibition” value was -11.5%.

`O=C(O)c1cc2ccccc2c(N=Nc2cccnc2)c1O`: the Potency was 3.98 µM (active).

Turning to `O=C(c1ccc(Cl)cc1)C(Cn1cncn1)C(Sc1ccccc1)c1ccccc1` (stereo not given), the Potency was 12.6 µM (active).

`CCOC(=O)Cn1nnnc1C(CC)N(Cc1cccs1)Cc1cc2ccc(OC)cc2[nH]c1=O` (stereo not given): the Potency is 12.6 µM (active).

In the case of `COc1ccc2[nH]cc(CCCN3C(=O)c4ccccc4C3=O)c2c1`, the “activity change, negative = inhibition” value is -25.7%.

Regarding `CCOC(=O)c1ccc(N2N=C(C)/C(=C/C=C/c3ccco3)C2=O)cc1`, the Potency was 5.62 µM (active).

Turning to `CCCCN(CCCC)CC(O)c1cc(Cl)cc2c1-c1ccc(Cl)cc1/C2=C/c1ccc(Cl)cc1` (stereo not given), the Potency is 0.0562 µM (active).

As to `COc1ccc(Nc2nnc(-c3ccc(C)cc3)c3ccccc23)cc1C(=O)N1CCCCC1`, the Potency is 0.251 µM (active).

For the molecule `CC1CCN(CCCNS(=O)(=O)c2cc(Br)cc3c2N(C(=O)C2CC2)CC3)CC1`, the Potency is 12.6 µM (active).

Take `CC1CCN(C(=O)Cn2cc(C(=O)c3ccco3)c3ccccc32)CC1`: the Potency is 14.1 µM (active).

For the molecule `CCCCNC(=O)c1onc(CSc2ccccc2C)c1C(=O)O`, the “activity change, negative = inhibition” value is -24.1%.

`Cc1cc(/C=C2/SC(=O)NC2=O)c(C)n1-c1ccc(N2CCOCC2)cc1`: the Potency is 12.6 µM (active).

With `CN1CCN(C(=O)CCN2C(=O)/C(=C/c3cccc(Br)c3)SC2=S)CC1`, the Potency was 3.98 µM (active).

`CSCCC(NC(=O)c1ccccc1Cl)C(=O)N1CCN(C(c2ccccc2)c2ccccc2)CC1` (stereo not given): the Potency was 3.98 µM (active).

On to `Cc1ccc(-c2nn(C(C)(C)C)c3ncnc(N)c23)cc1`, for which the Potency is 5.01 µM (active).

For `Cc1nc(-c2ccccn2)sc1C(=O)Nc1ccc(Cl)c(Cl)c1`, the “activity change, negative = inhibition” value was -23%.

Regarding `COc1ccc(/C=C2\CCC/C(=C\C=N\N(C)C)C2=O)cc1`, the Potency is 12.6 µM (active).

As for `Cc1ccccc1CN(C)Cc1cc(=O)oc2c(C)c(C)ccc12`, the Potency was 15.8 µM (active).

Take `COc1ccc(-c2csc(N3CCN(C(=O)c4ccco4)CC3)n2)cc1`: the Potency was 12.6 µM (active).

`CC(SC#N)C(=O)C12CC3CC(CC(C3)C1)C2` (stereo not given): the Potency is 12.6 µM (active).

With `Clc1ccc(-c2c[n+](Cc3ccc(Cl)cc3Cl)c3n2CCCCC3)cc1`, the Potency was 0.0794 µM (active).

`COc1ccc2c(ccc[n+]2CC(=O)c2ccccc2)c1`: the Potency is 14.1 µM (active).

`Cc1c(OC(C)C(=O)NCc2cccnc2)ccc2c3c(c(=O)oc12)CCCC3` (stereo not given): the Potency is 1.26 µM (active).

With `O=C(COc1ccccc1)N1CCN(S(=O)(=O)c2ccc(Br)cc2)CC1`, the Potency is 10 µM (active).

For the molecule `NC1=NC[C@@H](Cc2ccc(O)cc2)N1CCc1cccc(F)c1`, the Potency was 3.98 µM (active).

Regarding `CC(=O)N1/C(=C/c2ccc(N(C)C)cc2)C(=O)c2ccccc21`, the Potency is 0.282 µM (active).

As to `CCC/C(=N\NC(=O)c1ccco1)c1ccc(Cl)s1`, the Potency was 12.6 µM (active).

For the molecule `CC(C)C(=O)N1CCN(c2ccc(NC(=O)c3ccco3)cc2Cl)CC1`, the Potency was 6.31 µM (active).

Consider `Cc1ccc(S(=O)(=O)N(Cc2ccccc2)c2ccccc2C(=O)Nc2ccccc2C(=O)NCc2ccco2)cc1`, for which the Potency was 2.24 µM (active).

`Cc1ccc(C(=O)NCCc2nnc3ccc(SCC(=O)NCc4ccc(F)cc4)nn23)cc1`: the Potency was 7.94 µM (active).

On to `CCOC(=O)c1cc(-c2ccccc2)sc1NC(=O)C(C)OC(=O)c1cccnc1Cl` (stereo not given), for which the Potency is 6.31 µM (active).

With `CCC(=O)N1CCc2cc(S(=O)(=O)N3CCCCCC3)ccc21`, the Potency is 12.6 µM (active).

As to `COc1ccc(Cl)cc1/C=C/c1ccc2cccc(O)c2n1`, the Potency was 5.62 µM (active).

Consider `CN(C)S(=O)(=O)c1cccc(NC(=S)N/N=C/c2cc(Br)ccc2O)c1`, for which the Potency is 3.98 µM (active).

Regarding `Cc1cc(C)n(Cc2ccc(C(=O)N/N=C/c3ccc(-c4ccc([N+](=O)[O-])cc4)o3)o2)n1`, the Potency was 5.01 µM (active).

Consider `O=c1[nH]c(C(F)(F)F)nc2ccc3ccccc3c12`, for which the “activity change, negative = inhibition” value is 26.6%.

As to `C=CCn1c(C)cc(C2=NNC(=NCc3ccccc3)SC2)c1C`, the Potency was 14.1 µM (active).

Turning to `O=S(=O)(c1ccc(OCc2ccc(Br)cc2)cc1)N1CCOCC1`, the Potency is 8.91 µM (active).

On to `CCN(C(=O)c1cc2c(=O)n3ccccc3nc2n1CCCOC)C1CCCCC1`, for which the Potency was 10 µM (active).

`CN(CCCN1CCOCC1)C(=O)c1ccc2nc(Cc3cccc(Cl)c3)oc2c1`: the Potency was 11.2 µM (active).

On to `CCc1ccc(/C=C/c2c[nH]c3ccccc23)[n+](CC)c1`, for which the Potency was 0.0501 µM (active).

With `CCCC(=O)N=C1SC2CS(=O)(=O)CC2N1c1ccc(CC)cc1` (stereo not given), the Potency was 14.1 µM (active).

Regarding `Cc1ccc(N2C(=O)N3[C@H](c4ccc(F)cc4)[C@@H]4C(=O)N(C5CCCCC5)C(=O)[C@@H]4[C@]3(Cc3ccccc3)C2=O)cc1`, the Potency was 5.62 µM (active).

On to `CCCNC(=O)c1ccc(S(=O)(=O)c2ccc(OC)cc2)c([N+](=O)[O-])c1`, for which the Potency was 5.01 µM (active).

As to `O=C(CSc1nnc(NC(=O)c2ccccc2[N+](=O)[O-])s1)NCC1CCCO1` (stereo not given), the Potency is 14.1 µM (active).

With `O=C(CCl)Nc1cn(-c2ccccc2)nc1-c1ccccc1`, the Potency is 11.2 µM (active).

For `C/C(=N\NC(=S)Nc1cccc(C)c1)c1ccccc1`, the Potency is 11.2 µM (active).

Consider `O=C(NC(Cc1ccccc1)c1nc2ccccc2[nH]1)C1CC(=O)N(c2ccc3c(c2)OCCO3)C1` (stereo not given), for which the Potency is 14.1 µM (active).

Take `COc1cc(/C=C2\COC/C(=C\c3cc(OC)c(OC)c(OC)c3)C2=O)cc(OC)c1OC`: the Potency is 2.51 µM (active).

`Cn1c(CCN2CCCCC2)nc2cc([N+](=O)[O-])ccc21`: the “activity change, negative = inhibition” value was -17.4%.

For `Cc1cccc2c1NC(=O)/C2=C\C(=O)c1cccs1`, the “activity change, negative = inhibition” value is -9.95%.

For `CN(C)S(=O)(=O)c1cc(NC(=O)c2cc(=O)c3ccccc3o2)ccc1Cl`, the Potency was 5.01 µM (active).

In the case of `Cc1ccc2c(c1)c1c3n2CCN(C(=O)CCl)C3CCC1` (stereo not given), the Potency was 14.1 µM (active).

With `O=C(NCCCn1ccnc1)C(=O)NCC1OCCN1S(=O)(=O)c1ccc(F)cc1` (stereo not given), the “activity change, negative = inhibition” value is -11.4%.

As for `CC1CCN(CCc2nc3cc(NS(=O)(=O)c4ccc(F)cc4)ccc3n2C)CC1`, the Potency was 12.6 µM (active).

As for `CCC1S/C(=N/N=C/c2ccco2)N(Cc2ccccc2C)C1=O` (stereo not given), the Potency was 10 µM (active).

`CC/C(=N\OC(=O)c1ccc(OC(C)C)cc1)c1ccc(C)cc1`: the Potency is 11.2 µM (active).

`Cc1c(C(=O)C(=O)N2CCCc3ccccc32)c2ccccc2n1C`: the Potency is 12.6 µM (active).

As for `Cc1ccc(OCC(=O)NNc2c3ccccc3nc3ccccc23)cc1`, the Potency was 6.31 µM (active).

As for `O=C1c2cc(F)ccc2-n2c1nc1ccccc1c2=O`, the Potency was 0.158 µM (active).

Regarding `Cc1ccc(Nc2nc(=O)c3cccnc3s2)c(Br)c1`, the “activity change, negative = inhibition” value is -10.6%.

With `Cc1ccc(NC2=CC(=O)CC(C)(C)C2)cc1Cl`, the Potency is 12.6 µM (active).

`CC(=O)c1ccc(NC(=S)Nc2ccc3cn[nH]c3c2)cc1`: the “activity change, negative = inhibition” value was 0.644%.

Turning to `O=C(NC1CCCC1)c1ccc([N+](=O)[O-])s1`, the Potency is 10 µM (active).

As for `CCOC(=O)c1cc(-c2ccc(C)cc2)n(CCC(=O)NCCN(C)C)c1C`, the Potency is 10 µM (active).

Take `Nc1cc[n+](CC(=O)c2ccc3c(c2)OCCO3)cc1`: the Potency was 4.47 µM (active).

Consider `CCCc1cc(NCc2ccccn2)n2nc(C)c(-c3ccccc3)c2n1`, for which the Potency was 3.55 µM (active).

For the molecule `O=C(CCN1CCN(S(=O)(=O)c2cccc([N+](=O)[O-])c2)CC1)Nc1ccccc1F`, the Potency is 10 µM (active).

In the case of `O=C(c1ccc2c(c1)N(Cc1cccc(Cl)c1)C(=O)c1ccccc1S2(=O)=O)N1CCN(c2ccccn2)CC1`, the Potency was 2.82 µM (active).

`CS(=O)(=O)Nc1ccc(C2=NN(C(=O)c3ccco3)C(c3ccc(F)cc3)C2)cc1` (stereo not given): the Potency was 10 µM (active).

For the molecule `Cc1ccc(C2(C)NC(=O)N(CC(=O)N3CCN(S(=O)(=O)c4cccc(F)c4)CC3)C2=O)cc1` (stereo not given), the Potency was 7.08 µM (active).

For the molecule `O=S1(=O)C=C(Sc2nc3cc(Cl)ccc3o2)c2ccccc21`, the Potency was 4.47 µM (active).

On to `CCOc1ccc(N(C)C(=O)CCc2nnc3ccc(N4CCCCC4)nn23)cc1`, for which the Potency was 7.94 µM (active).

As to `Cc1ccc(C)c(C(=O)CN2C3=NCCCN3c3ccccc32)c1`, the Potency was 5.62 µM (active).

Consider `O=C(Nc1ccc(N2CCN(C(=O)c3ccco3)CC2)cc1)c1ccc(F)cc1`, for which the Potency was 3.98 µM (active).

As to `COc1cc(OC)cc(C(=O)Nc2ccc3c(c2)CCCN3C(=O)c2cccs2)c1`, the Potency was 11.2 µM (active).

With `Fc1ccc2nc(Nc3nc4c(F)cc(F)cc4s3)sc2c1`, the Potency is 10 µM (active).

Consider `CCOC(=O)c1c(S(=O)(=O)NCC(=O)N2CCN(c3ccccc3OC)CC2)c(C)n(C)c1C`, for which the Potency was 12.6 µM (active).

On to `CCOC(=O)c1c(NC(=O)CSc2ccccc2C(=O)O)sc(C)c1C`, for which the “activity change, negative = inhibition” value is -10%.

As for `CCOc1ccc(CCn2c(-c3ccco3)nc3ccccc3c2=O)cc1OCC`, the Potency was 10 µM (active).

Consider `COCCNCC(=O)NC12CC3CC(CC(C3)C1)C2`, for which the “activity change, negative = inhibition” value was -4.43%.

With `O=C(CN1C2=NCCCN2c2ccccc21)c1ccc2c(c1)OCO2`, the Potency is 7.08 µM (active).

`COc1ccc(C(=O)Nc2nnc(S(=O)(=O)N3CCOCC3)s2)cc1`: the Potency was 15.8 µM (active).

Regarding `COc1cccc(NC(=O)CSc2nc3ccccc3nc2N2CCCC2)c1`, the Potency is 12.6 µM (active).

As to `CC(C)C1N=C(c2ccc3c(c2)OCO3)CC(c2ccccc2O)N1` (stereo not given), the Potency was 14.1 µM (active).

On to `NC(=S)Nn1c(-c2ccccc2)nc2ccccc2c1=O`, for which the “activity change, negative = inhibition” value is 24.6%.

As to `CC(Oc1ccc(Br)cc1)C(=O)N1CCN(c2ccccn2)CC1` (stereo not given), the Potency is 12.6 µM (active).
